Results on 11 molecules are retold here after PubChem BioAssay (Tox21).

A short description of test [1]: qHTS assay to identify small molecule antagonists of the glucocorticoid receptor (GR) signaling pathway - cell viability counter screen (AID 720693). Further: nearly all actives have a fitted effect of over 55% in size.
Test [2] can be described thus: qHTS assay for identifying genotoxic compounds that show differential cytotoxicity against isogenic chicken DT40 cell lines with known DNA damage response pathways - wild type cell line (AID 743012). Further: nearly all actives have a fitted effect of over 60% in size. In short, it runs like this:
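Cells (DT40 wild type, 300/well) are treated with DMSO-dissolved compounds after a ~0.5 h pre-incubation and kept 40 h at 37 C/5% CO2. Viability is then measured by CellTiter-Glo luminescence following 30 min at room temperature.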

A short description of test [3]: qHTS assay for identifying genotoxic compounds that show differential cytotoxicity against isogenic chicken DT40 cell lines with known DNA damage response pathways - Rev3 mutant cell line (AID 743014). Further: nearly all actives have a fitted effect of over 55% in size. Further: potency means the concentration at half of the fitted maximal effect.
Test [4] can be described thus: qHTS assay to identify small molecule antagonists of the androgen receptor (AR) signaling pathway - cell viability counter screen (AID 743033; further: nearly all actives have a fitted effect of over 45% in size). (In general: qHTS replaces the single test concentration by a dilution series.)
Test [5] is described as follows: qHTS assay to identify small molecule antagonists of the androgen receptor (AR) signaling pathway using the MDA cell line - cell viability counter screen (AID 743041; further: nearly all actives have a fitted effect of over 45% in size; further: potency means the concentration at half of the fitted maximal effect). In short, it runs like this:
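Same-well cytotoxicity was assessed by CellTiter-Fluor in MDA-kb2 AR-luc cells after 16 h of compound treatment under R1881 agonism.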

Test [6] is described as follows: qHTS assay to identify small molecule antagonists of the thyroid receptor (TR) signaling pathway - cell viability counter screen (AID 743064). Further: nearly all actives have a fitted effect of over 50% in size. Further: potency means the concentration at half of the fitted maximal effect. The gist of the method:
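Plate GH3.TRE-Luc cells; incubate 4 h at 37 °C; add compound, then T3 to 1 nM final; incubate 23.5 h; add CellTiter-Fluor; incubate 30 min at 37 °C, 5% CO2; read fluorescence.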

For test [7], the system named is thyroid hormone receptor (rat, GH3 cells). Kind of test: qHTS assay to identify small molecule agonists of the thyroid receptor (TR) signaling pathway (AID 743066; calls by dose curve).
For test [8], the target named is Estrogen receptor (Homo sapiens) (UniProt P03372). Kind of test: qHTS assay to identify small molecule antagonists of the estrogen receptor alpha (ER-alpha) signaling pathway (AID 743069; active means well fitted curve in the direction sought with a large enough effect in the signal ratio in the repeat runs, not every such curve was filed as active; the % refers to the signal ratio). In short, it runs like this: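 Reporter cells (ER-alpha-bla, HEK293 background) are conditioned overnight in stripped-serum medium (2% charcoal-stripped FBS). Compound and 17beta-estradiol exposure runs 18 hr at 37C, 5% CO2.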
Chain of Estrogen receptor (Homo sapiens) (P03372 whole entry, looked up): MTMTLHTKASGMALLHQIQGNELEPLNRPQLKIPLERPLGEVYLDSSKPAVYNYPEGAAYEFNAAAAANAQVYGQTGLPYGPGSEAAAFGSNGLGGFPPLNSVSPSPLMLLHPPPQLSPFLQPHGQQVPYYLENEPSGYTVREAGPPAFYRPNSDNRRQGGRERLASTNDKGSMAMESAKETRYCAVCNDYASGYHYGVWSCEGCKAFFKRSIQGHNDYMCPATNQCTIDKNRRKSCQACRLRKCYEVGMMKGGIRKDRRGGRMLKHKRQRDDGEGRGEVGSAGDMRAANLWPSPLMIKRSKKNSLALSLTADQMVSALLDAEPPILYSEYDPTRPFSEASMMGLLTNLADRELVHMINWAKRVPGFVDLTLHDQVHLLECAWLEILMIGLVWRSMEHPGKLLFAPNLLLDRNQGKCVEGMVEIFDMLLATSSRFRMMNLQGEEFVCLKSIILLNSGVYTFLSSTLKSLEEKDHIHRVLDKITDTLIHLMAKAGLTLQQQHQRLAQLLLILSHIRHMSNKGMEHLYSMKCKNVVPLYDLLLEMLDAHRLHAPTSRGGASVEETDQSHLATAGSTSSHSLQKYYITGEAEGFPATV

A short description of test [9]: qHTS assay to identify small molecule antagonists of the estrogen receptor alpha (ER-alpha) signaling pathway - cell viability counter screen (AID 743074; calls by dose curve;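 further: HEK293 cells carrying ER-alpha-UAS-bla reporter stimulated with 17beta-estradiol; nearly all actives have a fitted effect of over 45% in size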).
Test [10] concerns the target Estrogen receptor (Homo sapiens) (UniProt P03372). Kind of test: qHTS assay to identify small molecule agonists of the estrogen receptor alpha (ER-alpha) signaling pathway (AID 743075; calls by dose curve;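 further: HEK293 GripTite cells with ER-alpha and UAS-driven beta-lactamase reporter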).
The target is the same in test [11]. Kind of test: qHTS assay to identify small molecule agonists of the estrogen receptor alpha (ER-alpha) signaling pathway using the BG1 cell line (AID 743079). Further: nearly all actives have a fitted effect of over 20% in size.
Test [12] is described as follows: qHTS assay to identify small molecule antagonists of the estrogen receptor alpha (ER-alpha) signaling pathway using the BG1 cell line (AID 743080; calls by dose curve;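 further: BG1 cells stimulated with 17beta-estradiol alongside compound; series mostly up to about 70 µM; nearly all actives have a fitted effect of over 25% in size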). In short, it runs like this: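 BG1-Luc-4E2 cells (endogenous full-length ER-alpha, stable 4×ERE-luciferase) were starved 5 days in phenol-red-free medium with 10% charcoal-stripped FBS, plated 24 h, then given compound plus 17beta-estradiol for 21.5 h at 37 C; ONE-Glo luminescence read after 30 min.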

Test [13] can be described thus: qHTS assay to identify small molecule antagonists of the estrogen receptor alpha (ER-alpha) signaling pathway using the BG1 cell line - cell viability counter screen (AID 743081).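 Further: compound given together with 17beta-estradiol as the ER stimulus; series mostly up to about 70 µM; nearly all actives have a fitted effect of over 45% in size.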
The next test concerns the target Aromatase (Homo sapiens) (UniProt P11511). Kind of test: qHTS assay to identify aromatase inhibitors (AID 743083). Further: series mostly up to about 70 µM; nearly all actives have a fitted effect of over 55% in size.
The nature of test [14]: qHTS assay to identify small molecule antagonists of the thyroid receptor (TR) signaling pathway (AID 743065). Further: series mostly up to about 70 µM; nearly all actives have a fitted effect of over 55% in size. In short, it runs like this: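 GH3.TRE-Luc rat pituitary cells (two TREs driving luciferase) were dosed with compound, then stimulated with 1 nM T3 (final) for 23.5 h at 37 C. ONE-Glo luminescence was the read-out, with CellTiter-Fluor fluorescence as the cytotoxicity counter-screen.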

Test [15] is described as follows: qHTS assay for identifying genotoxic compounds that show differential cytotoxicity against isogenic chicken DT40 cell lines with known DNA damage response pathways - Rad54/Ku70 mutant cell line (AID 743015). Further: nearly all actives have a fitted effect of over 60% in size.
The target of test [16] is Androgen receptor (Homo sapiens) (UniProt P10275). Kind of test: qHTS assay to identify small molecule agonists of the androgen receptor (AR) signaling pathway (AID 743036; active means well fitted activation curve with a large enough effect in the signal ratio in the repeat runs, with a control signal flat, not every such curve was filed as active; the % refers to the signal ratio). The gist of the method:
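Reporter line: GeneBLAzer AR-UAS-bla-GripTite (HEK293). Steps: plate cells, 4 h rest, add compounds, 16 h at 37C, add LiveBLAzer B/G substrate, 2 h at RT, read fluorescence.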

Test [17] has the same target. Kind of test: qHTS assay to identify small molecule agonists of the androgen receptor (AR) signaling pathway using the MDA cell line (AID 743040; further: nearly all actives have a fitted effect of over 20% in size). In short, it runs like this:
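Human breast carcinoma MDA-kb2 reporter cells (MMTV-luc, AR/GR elements) were treated for 16 h at 37C in 0% CO2 following a 5 h settling period. Signal was quantified by ONE-Glo luminescence.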

Results filed as inconclusive are left out. Activity calls are given as the source filed them. Unless noted, the call rests on the fitted dose curve; in most records, active means well fitted curve in the direction sought with a large enough effect in the repeat runs; inconclusive means weak or mixed curves; inactive means no such curve, though single readings can be large; an effect the other way counts as inactive or inconclusive.

Chain of Aromatase (Homo sapiens) (P11511 whole entry, looked up): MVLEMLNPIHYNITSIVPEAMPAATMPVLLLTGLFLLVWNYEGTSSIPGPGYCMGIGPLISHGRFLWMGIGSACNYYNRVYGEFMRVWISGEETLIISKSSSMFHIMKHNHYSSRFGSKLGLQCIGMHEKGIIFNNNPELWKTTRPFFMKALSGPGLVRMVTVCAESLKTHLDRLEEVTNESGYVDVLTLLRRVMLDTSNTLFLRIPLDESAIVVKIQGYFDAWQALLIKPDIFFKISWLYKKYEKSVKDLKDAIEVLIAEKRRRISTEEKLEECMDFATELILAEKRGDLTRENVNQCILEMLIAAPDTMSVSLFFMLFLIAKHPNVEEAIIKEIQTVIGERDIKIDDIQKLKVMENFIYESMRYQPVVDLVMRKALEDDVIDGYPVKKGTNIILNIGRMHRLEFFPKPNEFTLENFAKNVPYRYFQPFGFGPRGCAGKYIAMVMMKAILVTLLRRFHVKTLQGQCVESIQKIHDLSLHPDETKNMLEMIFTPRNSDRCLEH
Chain of Androgen receptor (Homo sapiens) (P10275 whole entry, looked up): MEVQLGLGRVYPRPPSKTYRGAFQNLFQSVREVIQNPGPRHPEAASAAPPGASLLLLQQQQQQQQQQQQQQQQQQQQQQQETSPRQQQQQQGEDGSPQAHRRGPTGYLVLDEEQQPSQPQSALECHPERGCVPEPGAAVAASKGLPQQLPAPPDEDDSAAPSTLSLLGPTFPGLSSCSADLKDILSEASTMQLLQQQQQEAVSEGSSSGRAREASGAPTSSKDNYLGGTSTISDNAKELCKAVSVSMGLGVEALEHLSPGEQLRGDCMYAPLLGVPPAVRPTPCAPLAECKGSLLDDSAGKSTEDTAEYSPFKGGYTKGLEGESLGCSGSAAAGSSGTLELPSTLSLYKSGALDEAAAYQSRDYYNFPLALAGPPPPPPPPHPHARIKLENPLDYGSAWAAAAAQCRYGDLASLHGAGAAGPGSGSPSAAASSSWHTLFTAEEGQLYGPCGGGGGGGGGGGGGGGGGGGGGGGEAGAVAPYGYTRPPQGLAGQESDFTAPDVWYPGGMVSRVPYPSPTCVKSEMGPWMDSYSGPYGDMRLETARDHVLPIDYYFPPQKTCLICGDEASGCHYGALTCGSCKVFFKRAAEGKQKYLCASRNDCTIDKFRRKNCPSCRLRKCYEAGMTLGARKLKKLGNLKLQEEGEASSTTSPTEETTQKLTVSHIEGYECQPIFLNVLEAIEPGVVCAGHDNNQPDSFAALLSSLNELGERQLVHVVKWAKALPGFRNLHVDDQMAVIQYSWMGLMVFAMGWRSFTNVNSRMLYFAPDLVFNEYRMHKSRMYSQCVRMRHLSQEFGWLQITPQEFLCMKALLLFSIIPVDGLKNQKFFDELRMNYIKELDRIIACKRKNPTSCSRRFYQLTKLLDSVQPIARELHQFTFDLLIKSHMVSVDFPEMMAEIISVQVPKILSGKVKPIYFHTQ

Consider `O=C(Nc1ccccc1)OCC(CN1CCCCC1)OC(=O)Nc1ccccc1` (stereo not given), for which the Potency result in [1], in test [2], in test [3], in test [4], in test [5] and in test [7] was “inactive” in each case. Further, the Potency entry (in test [8]; in test [10]; in test [11]; in test [12]; in test [13]; with Aromatase (Homo sapiens)) was “inactive” throughout. Besides, in test [6], the Potency is 10.1 µM (active). In test [9], the molecule was classed as inactive.

Take `CCCCCCOC(=O)CCC`: the Potency entry in [1], in [2], in test [3], in test [4], in test [5] and in test [6] was “inactive” throughout. Moreover, the Potency entry (in test [13]; in the test with Aromatase (Homo sapiens)) was “inactive” in each case.

With `CCN(CC)C(C)=O`, the Potency entry in [1], in [2], in [3], in test [4], in [5] and in test [6] was “inactive” in each case. In addition, the Potency result (in [14]; in test [7]; in test [13]; with Aromatase (Homo sapiens)) was “inactive” each time. The result in [9] was inactive.

In the case of `CC(=O)/C=C/C1C(C)=CCCC1(C)C` (stereo not given), the Potency entry in [1], in [3], in [15], in [5], in [6] and in [7] was “inactive” each time. For the same molecule, the Potency entry (in test [8]; in test [10]; in [12]; in [13]; with Aromatase (Homo sapiens)) was “inactive” throughout. Also, the outcome in test [9] was inactive.

As for `CCN1CCC[C@H]1CNC(=O)c1c(OC)ccc(Br)c1OC`, the Potency result in [1], in test [2], in test [15], in [4], in test [5] and in test [8] was “inactive” throughout. The Potency result (in test [10]; in test [11]; in [12]; in test [13]; in the test with Aromatase (Homo sapiens)) was “inactive” throughout. Besides, the call in [9] was inactive.

In the case of `CCCCOC(=O)c1ccccc1C(=O)OCC(CC)CCCC` (stereo not given), the Potency result in test [1], in [2], in [15], in test [4], in test [5] and in test [6] was “inactive” throughout. For the same molecule, the Potency entry in test [14], in test [7], in [10], in [11], in [12] and in test [13] was “inactive” throughout. Further, in the test with Aromatase (Homo sapiens), the Potency entry was “inactive”.

For the molecule `O=C=NC1CCC(CC2CCC(N=C=O)CC2)CC1` (stereo not given), the Potency entry (in test [1]; in test [4]; in test [6]; in test [14]; in test [7]; with Aromatase (Homo sapiens)) was “inactive” each time. In addition, the Potency in test [3] was 54.5 µM (active); in test [5], 6.86 µM (active). Moreover, the result in [9] was inactive.

Turning to `Oc1ccc(Cc2ccccc2)cc1`, the Potency result in test [1], in test [2], in test [5], in [6], in [7] and in [13] was “inactive” throughout. For the same molecule, in test [9], the molecule was called inactive.

Take `CC1=CCC(C(C)C)C=C1` (stereo not given): the Potency result in [1], in test [2], in test [4], in test [5], in test [6] and in test [8] was “inactive” in each case. Also, the Potency entry (in test [10]; in [11]; in [13]; with Aromatase (Homo sapiens)) was “inactive” in each case. The molecule was classed as inactive in [9].

As to `O=CNc1ccccc1`, the Potency entry in [1], in test [2], in test [15], in [4], in test [5] and in test [6] was “inactive” each time. The Potency entry (in [14]; in test [7]; in test [13]; in the test with Aromatase (Homo sapiens)) was “inactive” each time. Moreover, the call in test [9] was inactive.

On to `CC(=O)N(O)CCCCCNC(=O)CCC(=O)N(O)CCCCCNC(=O)CCC(=O)N(O)CCCCCN`, for which the Potency entry in test [1], in [3], in [15], in [4], in test [17] and in test [5] was “inactive” each time. Also, the Potency entry in test [6], in [14], in test [7], in [8], in test [10] and in test [11] was “inactive” each time. Besides, the Potency entry (in test [12]; in test [13]; in the test with Aromatase (Homo sapiens)) was “inactive” in each case. In addition, the result in test [16] and in [9] was inactive.
